Reference: PubChem BioAssay (NCATS)
Several values for one entry are separate records, joined by “and”; a condition that tells them apart may be missing. Equal entries are not always repeated. Inconclusive results are not listed. A call without a number means that no potency is given here. Some structures have more than one record in an assay (separate samples or runs), and their calls can disagree. Activity calls are given as the source filed them. The call rests on the fitted dose curve; in most records, active means well fitted curve in the direction sought with a large enough effect; inconclusive means small, poorly fitted or top-dose-only effect, or another doubt; inactive means no such curve, though single readings can be large; an effect the other way counts as inactive or inconclusive.

What was measured:
[1] = tested on: MCC-13; assay: qHTS assay to identify novel small-molecules to repurpose for Merkel cell carcinoma treatment (AID 1296009); details: MCC and control cell lines, CellTiter-Glo viability, 72 h; series mostly up to 46 µM; further: nearly all actives have a fitted effect of over 60% in size
In short: (§1)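 Cells exposed to NPC (8-point) and MIPE (11-point) compound dilutions for 72 hr at 37 degree celsius; viability read by CellTiter-Glo luminescence, normalized to no-cell and DMSO in-plate controls.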

[2] = tested on: MKL-1; assay: as above; details: MCC and control cell lines, CellTiter-Glo viability, 72 h; series mostly up to 46 µM
In short: as §1

[3] = tested on: MKL-2; assay: as above; details: MCC and control cell lines, CellTiter-Glo viability, 72 h; series mostly up to 46 µM
In short: as §1

[4] = tested on: UISO; assay: as above; details: MCC and control cell lines, CellTiter-Glo viability, 72 h; series mostly up to 46 µM
In short: as §1

[5] = tested on: WaGa; assay: as above; details: MCC and control cell lines, CellTiter-Glo viability, 72 h; series mostly up to 46 µM
In short: as §1

[6] = tested on: C33A; assay: Primary qHTS to identify gynecologic anti-cancer compounds using libraries of approved drugs and bioactive compounds (AID 1345084); details: Gynecologic cancer cell panel viability, ATPlite luminescence, 48 h; series mostly up to 57.5 µM; further: nearly all actives have a fitted effect of over 55% in size
In short: (§2)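 Luminescence from the ATPlite ATP-monitoring reagent indicates viable cell number; lower signal means cytotoxicity. Cells received compound 16 h after seeding and were exposed for 48 h across five concentrations.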

[7] = tested on: CAOV3; assay: as above; details: Gynecologic cancer cell panel viability, ATPlite luminescence, 48 h; series mostly up to 57.5 µM
In short: as §2

[8] = tested on: CASKI; assay: as above; details: Gynecologic cancer cell panel viability, ATPlite luminescence, 48 h; series mostly up to 57.5 µM
In short: as §2

[9] = tested on: Es-2; assay: as above; details: Gynecologic cancer cell panel viability, ATPlite luminescence, 48 h; series mostly up to 57.5 µM
In short: as §2

[10] = tested on: HeLa; assay: as above; details: Gynecologic cancer cell panel viability, ATPlite luminescence, 48 h; series mostly up to 57.5 µM
In short: as §2

[11] = tested on: Hek293T; assay: as above; details: Gynecologic cancer cell panel viability, ATPlite luminescence, 48 h, control line for the selectivity index; series mostly up to 57.5 µM
In short: as §2

[12] = tested on: OV90; assay: as above; details: Gynecologic cancer cell panel viability, ATPlite luminescence, 48 h; series mostly up to 57.5 µM
In short: as §2

[13] = tested on: Tov-21-G; assay: as above; details: Gynecologic cancer cell panel viability, ATPlite luminescence, 48 h; series mostly up to 57.5 µM
In short: as §2

[14] = tested on: NIH3T3; assay: qHTS assay to identify novel small-molecules to repurpose for Merkel cell carcinoma treatment (AID 1296009); details: MCC and control cell lines, CellTiter-Glo viability, 72 h; at 44.8 µM (top of the series) unless noted; further: nearly all actives have a fitted effect of over 60% in size
In short: as §1

[15] = tested on: JEG-3; assay: Primary qHTS to identify gynecologic anti-cancer compounds using libraries of approved drugs and bioactive compounds (AID 1345084); details: Gynecologic cancer cell panel viability, ATPlite luminescence, 48 h; series mostly up to 57.5 µM; further: nearly all actives have a fitted effect of over 55% in size
In short: as §2

[16] = tested on: PA-1; assay: as above; details: Gynecologic cancer cell panel viability, ATPlite luminescence, 48 h; series mostly up to 57.5 µM
In short: as §2

[17] = tested on: SKOV3; assay: as above; details: Gynecologic cancer cell panel viability, ATPlite luminescence, 48 h; series mostly up to 57.5 µM
In short: as §2

[18] = tested on: MCC-26; assay: qHTS assay to identify novel small-molecules to repurpose for Merkel cell carcinoma treatment (AID 1296009); details: MCC and control cell lines, CellTiter-Glo viability, 72 h; series mostly up to 46 µM; further: nearly all actives have a fitted effect of over 60% in size
In short: as §1
Potency means the concentration at half of the fitted maximal effect.

| Compound | Potency [1] | Potency [2] | Potency [3] | Potency [4] | Potency [5] | Potency [6] | Potency [7] | Potency [8] | Potency [9] | Potency [10] | Potency [11] | Potency [12] | Potency [13] | outcome [14] | Potency [15] | Potency [16] | Potency [17] | Potency [18] |
| --- | --- | --- | --- | --- | --- | --- | --- | --- | --- | --- | --- | --- | --- | --- | --- | --- | --- | --- |
| CC(C)C(C)(C)C(C)(C)C(C)(C)S | inactive | inactive | inactive | inactive | inactive | inactive | inactive | inactive | inactive | inactive | inactive | inactive | inactive |  |  |  |  |  |
| Cc1cc(=O)oc2cc(O[C@@H]3SC[C@@H](O)[C@H](O)[C@H]3O)ccc12 | inactive | inactive | inactive | inactive | inactive | inactive | inactive | inactive | inactive | inactive | inactive | inactive | inactive | inactive | inactive | inactive |  |  |
| Cc1cccc(N(C)C(=S)Oc2ccc3c(c2)CCC3)c1 | inactive | inactive | inactive | inactive |  | inactive | inactive | inactive | inactive | inactive | inactive | inactive | inactive |  | inactive | inactive | inactive |  |
| OCc1c[nH]c2ccccc12 | inactive |  | 24.3 µM (active) | 10.9 µM (active) |  | 35.5 µM (active) |  |  |  |  |  |  |  |  |  |  |  |  |
| CC(=O)[C@@]1(O)CC[C@H]2[C@@H]3C[C@H](C)C4=CC(=O)CC[C@]4(C)[C@H]3CC[C@@]21C | inactive | inactive |  | inactive | inactive | inactive | inactive | inactive | inactive | inactive | inactive | inactive | inactive |  | inactive | inactive | inactive |  |
| COc1c(C)c2c(c(O)c1C/C=C(\C)CCC(=O)OCCN1CCOCC1)C(=O)OC2 | 0.944 µM (active) | inactive | inactive |  | inactive |  | inactive |  |  |  |  |  | 2 µM (active) |  | inactive |  |  |  |
| OC1(c2ccc(Cl)c(C(F)(F)F)c2)CCN(CCCC(c2ccc(F)cc2)c2ccc(F)cc2)CC1 | 18.8 µM (active) | 7.5 µM (active) | 5.31 µM (active) | 10.6 µM (active) | 15 µM (active) |  |  |  | 25.1 µM (active) and inactive | 25.1 µM (active) and inactive |  | 25.1 µM (active) and 31.6 µM (active) | inactive |  |  | inactive | 25.1 µM (active) |  |
| COc1cc(S(N)(=O)=O)cc(C(=O)O)c1OC | inactive | inactive | inactive | inactive | inactive | inactive | inactive | inactive | inactive | inactive | inactive | inactive | inactive | inactive | inactive | inactive | inactive |  |
| CC(C)CCCC(C)NCCC(C)C (stereo not drawn) | inactive | inactive | inactive | inactive | inactive | inactive |  |  | inactive | inactive | inactive | inactive | inactive | inactive | inactive | inactive | inactive |  |
| Cc1cc(C(C)(C)C)c(O)c(C(C)(C)C)c1 | inactive | inactive | inactive | inactive | inactive | inactive |  | inactive | inactive | inactive | inactive | inactive | inactive |  | inactive | inactive | inactive |  |
| OC(CCCN1CCCCC1)(c1ccccc1)c1ccccc1 | inactive | inactive | inactive | inactive | inactive | inactive | inactive | inactive | inactive | inactive | inactive |  | inactive |  | inactive | inactive | inactive |  |
| CCOC(=O)Cn1cccc1-c1nc(-c2ccc(OC)cc2)c(-c2ccc(OC)cc2)s1 | inactive |  |  | inactive | inactive | inactive |  | inactive | inactive | inactive | inactive | inactive | inactive | inactive | inactive | inactive | inactive | inactive |
| CC[C@@]1(O)C(=O)OCc2c1cc1n(c2=O)Cc2c-1nc1ccccc1c2/C=N/OC(C)(C)C | 0.0841 µM (active) |  | 0.0376 µM (active) | 0.168 µM (active) | 0.0266 µM (active) |  |  |  |  | inactive | 0.355 µM (active) | 8.91 µM (active) | 1.41 µM (active) |  | inactive |  |  |  |
| COC(=O)[C@H]1[C@H]2C[C@@H]3c4[nH]c5cc(OC)ccc5c4CCN3C[C@H]2C[C@@H](OC(=O)/C=C/c2ccc(O)c(OC)c2)[C@@H]1OC | inactive |  |  |  |  | inactive |  | inactive | inactive | inactive | inactive | 31.6 µM (active) |  |  |  | inactive | 35.5 µM (active) |  |
| O=C(O)Cc1ccc(OCCNC[C@H](O)c2ccccc2)cc1 | inactive |  |  |  |  | inactive | inactive | inactive | inactive | inactive | inactive | inactive | inactive |  | inactive | inactive | inactive |  |
